In PubChem BioAssay:
For part of these data: Potency and affinity values are given separately. The source made the active and inactive calls.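 Rule for the calls, unless noted: active = compound raising the membrane signal above positive-control mean plus 3 SD in both repeats, and a primary screen hit; inactive = the rest.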

Assays:
[1] = test system: TRPC4 beta (transient receptor potential cation channel C4), mouse; assay: TRPC4 cation channel opening, retest – cell-based, Fluo4 calcium, HEK293 TRPC4beta/mu-opioid, duplicates, 10 µM, confirmation (AID 2426;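 active = fluorescence ratio normalized to control raised more than 50% in primary screen plus both repeat runs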;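 for activation: percent rise of integrated ratio over buffer wells lacking compound which define 0%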); conditions: Fluo4 calcium fluorescence, at 10 µM; stronger effect = higher value
[2] = test system: transient receptor potential cation channel C4 beta (TRPC4), mouse; assay: TRPC4 cation channel opening, second retest – cell-based, second round, Fluo4, HEK293 TRPC4beta/mu-opioid, 1 µM, confirmation (AID 2461;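 active = primary screen active and over 50% activation in each of two duplicate runs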;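 for activation: 0% = wells without test compound as baseline of integrated fluorescence ratio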); conditions: Fluo4 calcium fluorescence, at 1 µM; stronger effect = higher value
[3] = test system: TRPC4 (transient receptor potential cation channel C4 beta), mouse; assay: potentiation of DAMGO EC20 TRPC4 response – cell-based, second round, Fluo-4, HEK293 TRPC4beta/mu-opioid, 1 µM, confirmation (AID 2554;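 active = primary screen hit whose fluorescence ratio, in both repeats, exceeds the weak agonist control mean by 3 SD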); conditions: DAMGO EC20, Fluo-4 calcium flux, at 1 µM; stronger effect = higher value
[4] = test system: TRPC4 beta (transient receptor potential cation channel C4), mouse; assay: potentiation of DAMGO EC20 TRPC4 response – cell-based, Fluo-4, HEK293 TRPC4beta/mu-opioid, confirmation (AID 2555;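 active = primary screen hit whose calcium fluorescence ratio, in both repeats, exceeds the weak agonist control mean by 3 SD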); conditions: DAMGO EC20, Fluo-4 calcium flux, at 10 µM; stronger effect = higher value
[5] = molecular target: Short transient receptor potential channel 4 (Mus musculus) (UniProt Q9QUQ5); assay: blockers of DAMGO-evoked TRPC4 calcium flux – cell-based, Fluo4, HEK293 TRPC4beta/mu-opioid, confirmation (AID 2636;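 active = calcium signal cut by more than 3 SD below the full-agonist control yet still positive, in both repeats and the earlier primary screen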); conditions: at 10 µM; stronger effect = higher value
Short transient receptor potential channel 4 (Mus musculus), sequence (Q9QUQ5 whole entry, looked up): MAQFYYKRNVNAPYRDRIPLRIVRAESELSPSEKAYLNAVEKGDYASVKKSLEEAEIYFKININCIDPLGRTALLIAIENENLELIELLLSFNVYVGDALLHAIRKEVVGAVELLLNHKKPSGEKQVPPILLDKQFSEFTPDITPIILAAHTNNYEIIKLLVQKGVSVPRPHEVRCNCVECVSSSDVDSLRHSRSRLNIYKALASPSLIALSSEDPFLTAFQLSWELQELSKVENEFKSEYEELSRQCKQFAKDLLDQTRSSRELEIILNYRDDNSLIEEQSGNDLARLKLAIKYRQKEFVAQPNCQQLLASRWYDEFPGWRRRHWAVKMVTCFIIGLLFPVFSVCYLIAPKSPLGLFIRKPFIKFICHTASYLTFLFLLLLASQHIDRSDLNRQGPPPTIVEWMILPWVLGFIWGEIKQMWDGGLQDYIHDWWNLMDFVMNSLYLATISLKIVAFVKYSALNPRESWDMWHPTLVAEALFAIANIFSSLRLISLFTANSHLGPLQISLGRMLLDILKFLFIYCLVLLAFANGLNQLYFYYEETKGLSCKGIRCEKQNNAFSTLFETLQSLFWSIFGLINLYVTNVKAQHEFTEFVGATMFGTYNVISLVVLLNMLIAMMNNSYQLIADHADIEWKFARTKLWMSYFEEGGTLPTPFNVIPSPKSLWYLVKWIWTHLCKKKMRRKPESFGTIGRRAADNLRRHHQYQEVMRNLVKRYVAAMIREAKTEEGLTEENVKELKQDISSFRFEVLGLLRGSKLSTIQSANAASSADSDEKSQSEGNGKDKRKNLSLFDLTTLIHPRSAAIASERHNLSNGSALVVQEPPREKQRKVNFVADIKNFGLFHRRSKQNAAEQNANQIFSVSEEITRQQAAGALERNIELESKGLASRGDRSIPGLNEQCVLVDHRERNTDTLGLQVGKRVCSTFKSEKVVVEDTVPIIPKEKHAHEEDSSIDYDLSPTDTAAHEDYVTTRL

[6] = molecular target: Short transient receptor potential channel 4 (Mus musculus) (UniProt Q9QUQ5); assay: blockers of DAMGO-evoked TRPC4 calcium flux – cell-based, second round, Fluo4, HEK293 TRPC4beta/mu-opioid, 1 µM, confirmation (AID 2637;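 active = calcium signal ratio cut to more than 3 SD under the fully stimulated control mean yet still positive, in both repeats and the primary screen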); conditions: at 1 µM; stronger effect = higher value
[7] = molecular target: Short transient receptor potential channel 4 (Mus musculus) (UniProt Q9QUQ5); assay: potentiation of DAMGO-evoked TRPC4 calcium signal – cell-based, HEK293 TRPC4/mu-opioid, Fluo-4 calcium, EC20 DAMGO, dose response (AID 434941;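 active = earlier screen potentiator hit that boosts the TRPC4 ion channel at some dose, with a dose response; inactive = no potentiation, no dose response, or not a prior hit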;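 note: calcium entry triggered by an EC20 dose of DAMGO at the co-expressed mu-opioid receptor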)
[8] = molecular target: Short transient receptor potential channel 4 (Mus musculus) (UniProt Q9QUQ5); assay: block of DAMGO-driven TRPC4 calcium entry – cell-based, HEK293 TRPC4/mu-opioid, Fluo-4 calcium, dose response (AID 434942;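 active = primary screen inhibitor hit that blocks the TRPC4 channel at some tested dose, yielding a dose curve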)
[9] = molecular target: Short transient receptor potential channel 6 (Mus musculus) (UniProt Q61143); assay: TRPC6 blockade by TRPC4 inhibitor hits – cell-based, HEK293, membrane potential dye, duplicate, selectivity assay for TRPC4 inhibitor project, confirmation (AID 434948;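 active = active in primary screen and both duplicates, each dropping signal beyond three positive-control SD with fluorescence still positive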); conditions: HEK293 TRPC6, membrane potential dye fluorescence, at 10 µM, stimulated with maximal-effect acetylcholine; stronger effect = higher value
Short transient receptor potential channel 6 (Mus musculus), sequence (Q61143 whole entry, looked up): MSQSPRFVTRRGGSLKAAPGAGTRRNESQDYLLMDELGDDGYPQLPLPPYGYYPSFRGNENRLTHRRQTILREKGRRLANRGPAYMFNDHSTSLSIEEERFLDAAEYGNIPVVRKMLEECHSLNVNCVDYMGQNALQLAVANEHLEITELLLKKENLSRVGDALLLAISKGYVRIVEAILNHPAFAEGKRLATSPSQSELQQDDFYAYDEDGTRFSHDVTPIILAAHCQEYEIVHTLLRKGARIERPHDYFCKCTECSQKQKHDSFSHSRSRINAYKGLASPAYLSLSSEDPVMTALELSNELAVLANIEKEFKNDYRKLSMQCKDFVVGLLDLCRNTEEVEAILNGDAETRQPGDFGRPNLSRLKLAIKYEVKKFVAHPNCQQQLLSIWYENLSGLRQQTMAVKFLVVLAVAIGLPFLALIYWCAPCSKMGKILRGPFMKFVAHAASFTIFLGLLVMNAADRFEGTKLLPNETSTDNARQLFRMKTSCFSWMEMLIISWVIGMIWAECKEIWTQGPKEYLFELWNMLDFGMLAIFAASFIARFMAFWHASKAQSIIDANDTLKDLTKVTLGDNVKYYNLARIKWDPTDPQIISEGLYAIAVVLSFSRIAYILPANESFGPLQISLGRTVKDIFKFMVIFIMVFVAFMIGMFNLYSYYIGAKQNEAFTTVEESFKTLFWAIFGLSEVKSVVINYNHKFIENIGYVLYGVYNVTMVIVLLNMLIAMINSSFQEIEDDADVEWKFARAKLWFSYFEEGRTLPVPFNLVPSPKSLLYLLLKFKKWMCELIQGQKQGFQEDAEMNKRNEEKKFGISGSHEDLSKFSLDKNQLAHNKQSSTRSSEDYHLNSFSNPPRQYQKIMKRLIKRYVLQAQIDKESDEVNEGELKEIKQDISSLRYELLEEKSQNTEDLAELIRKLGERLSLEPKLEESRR

[10] = molecular target: Short transient receptor potential channel 6 (Mus musculus) (UniProt Q61143); assay: TRPC6 opening by TRPC4 activator hits – cell-based, HEK293, membrane potential dye, duplicate, selectivity assay for TRPC4 activator project, confirmation (AID 434950;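 active = membrane potential signal rise above negative control mean plus 3 SD in both duplicates, also active in the earlier TRPC4 screen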;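 for activation: 0% = buffer only wells and 100% = acetylcholine maximal-effect wells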); conditions: HEK293 TRPC6, membrane potential fluorescence, at 10 µM; activation: stronger effect = higher value; outcome: activation
[11] = molecular target: Short transient receptor potential channel 6 (Mus musculus) (UniProt Q61143); assay: positive modulators of mouse TRPC6 channel – HEK293 cells, membrane potential dye, duplicate, selectivity assay for TRPC4 potentiator project, confirmation (AID 434952); conditions: HEK293 TRPC6, membrane potential dye fluorescence, at 10 µM, maximal acetylcholine added after compound; stronger effect = higher value
[12] = molecular target: Short transient receptor potential channel 4 (Mus musculus) (UniProt Q9QUQ5); assay: calcium flux activators in TRPC4/5HT1a cells, counter-screen for TRPC4 activator project, cell-based, second counter screen, HEK293 TRPC4/5HT1a, Fluo-4 (AID 434977;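 active = calcium signal rise above buffer-control mean plus 5 SD in both duplicates, and also a hit in the primary screen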;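 for activation: plate controls were assay buffer for no effect and maximal serotonin response for full effect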); conditions: Fluo-4 calcium flux, at 10 µM; stronger effect = higher value
[13] = serotonin-gated TRPC4 signal block – cell-based, second counter screen, HEK293 TRPC4/5HT1a, Fluo-4, counter-screen for TRPC4 inhibitor project, confirmation (AID 434978;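 active = primary screen active whose calcium signal fell more than 3 SD beyond the full-serotonin control mean in both duplicate plates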;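 note: serotonin given first at submaximal then at maximal dose after compound preincubation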); conditions: Fluo-4 calcium flux, at 10 µM, serotonin added to trigger calcium flux; stronger effect = higher value
[14] = test system: TRPC4 (mouse), co-expressed with 5HT1a in HEK293; assay: enhancement of serotonin-evoked TRPC4 response – cell-based, second counter screen, HEK293 TRPC4/5HT1a, Fluo-4, counter-screen for TRPC4 potentiator project, confirmation (AID 434979;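 active = signal rise over 3 SD above mean of control wells given weak agonist, in both repeats and first screen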); conditions: Fluo-4 calcium flux, at 10 µM, serotonin added at its EC20 dose; stronger effect = higher value
[15] = nonspecific calcium rise without TRPC4 – cell-based, HEK293 mu-opioid receptor line, counter-screen for TRPC4 activator project, confirmation (AID 449723;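 active = hit in primary screen, with calcium signal over 5 SD above buffer well mean in both duplicates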;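 note: counter screen cells carry the mu-opioid receptor alone and lack TRPC4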); conditions: HEK293 mu-opioid cells, Fluo-4 calcium fluorescence, at 10 µM; stronger effect = higher value
[16] = nonspecific potentiation of DAMGO calcium response – cell-based, HEK293 mu-opioid receptor line, counter-screen for TRPC4 allosteric potentiator project, confirmation (AID 449724;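 active = calcium signal rise more than 3 SD above the low-dose agonist control mean, in both duplicate plates and the primary screen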); conditions: HEK293 mu-opioid receptor cells, Fluo-4 calcium flux, at 10 µM, compound added before EC20 DAMGO stimulus; stronger effect = higher value

CCOC(=O)C1(CCOc2ccccc2)CCN(Cc2ccc(OC)c(O)c2)CC1
active: activation [1] 207% | activation [2] 80% | activation [10] 66.5%
inactive: outcome [3] | outcome [4] | outcome [5] | outcome [6] | outcome [7] | outcome [8] | outcome [9] | outcome [11] | outcome [12] | outcome [13] | outcome [14] | outcome [15] | outcome [16]

CN(C)C(CNC(=S)Nc1ccccc1)c1cccnc1 (stereo not given)
inactive: outcome [3] | outcome [4] | outcome [5] | outcome [6] | outcome [7] | outcome [8] | outcome [9] | outcome [11] | outcome [12] | outcome [13] | outcome [14] | outcome [15] | outcome [16]
active: activation [1] 76% | activation [2] 82% | activation [10] 36%

CCCCN(CC)CCNC(=O)c1cc2c(C)nc3ccccc3c2o1
active: activation [1] 128% | activation [12] 42.6%
inactive: outcome [2] | outcome [3] | outcome [4] | outcome [5] | outcome [6] | outcome [7] | outcome [8] | outcome [9] | outcome [10] | outcome [11] | outcome [13] | outcome [14] | outcome [15] | outcome [16]

O=C(NCCc1ccccn1)C(F)(F)C(F)(F)C(F)(F)C(F)(F)C(F)(F)C(F)F
active: activation [1] 178% | activation [12] 46%
inactive: outcome [2] | outcome [3] | outcome [4] | outcome [5] | outcome [6] | outcome [7] | outcome [8] | outcome [9] | outcome [10] | outcome [11] | outcome [13] | outcome [14] | outcome [15] | outcome [16]

O=C(c1sc2ccccc2c1Cl)N(Cc1cccs1)C1CCS(=O)(=O)C1 (stereo not given)
inactive: outcome [3] | outcome [4] | outcome [5] | outcome [6] | outcome [7] | outcome [8] | outcome [9] | outcome [11] | outcome [13] | outcome [14] | outcome [15] | outcome [16]
active: activation [1] 265% | activation [2] 79% | activation [10] 35% | activation [12] 12%

CN(C)CCN(C(=O)c1cccc2ccccc12)c1nc2cc3c(cc2s1)OCO3
inactive: outcome [1] | outcome [2] | outcome [3] | outcome [4] | outcome [5] | outcome [6] | outcome [7] | outcome [8] | outcome [9] | outcome [10] | outcome [11] | outcome [12] | outcome [13] | outcome [14] | outcome [15] | outcome [16]

Cc1ccc(C)c(OCCCCCn2ccnc2)c1
active: activation [1] 174% | activation [10] 49% | activation [12] 25.7%
inactive: outcome [2] | outcome [3] | outcome [4] | outcome [5] | outcome [6] | outcome [7] | outcome [8] | outcome [9] | outcome [11] | outcome [13] | outcome [14] | outcome [15] | outcome [16]

CCOC(=O)C1(CCOc2ccccc2)CCN(Cc2ccc3c(c2)OCCO3)CC1
inactive: outcome [1] | outcome [2] | outcome [3] | outcome [4] | outcome [5] | outcome [6] | outcome [7] | outcome [8] | outcome [9] | outcome [11] | outcome [12] | outcome [13] | outcome [14] | outcome [15] | outcome [16]
active: activation [10] 74.5%

CC1CCCN(CCCNC(=O)c2ccc3c(c2)N(Cc2ccccc2F)C(=O)c2ccccc2S3(=O)=O)C1 (stereo not given)
active: activation [1] 125% | activation [2] 68% | activation [12] 24.4%
inactive: outcome [3] | outcome [4] | outcome [5] | outcome [6] | outcome [7] | outcome [8] | outcome [9] | outcome [10] | outcome [11] | outcome [13] | outcome [14] | outcome [15] | outcome [16]

OCCNCCSc1ccc(Cl)cc1
inactive: outcome [2] | outcome [3] | outcome [4] | outcome [5] | outcome [6] | outcome [7] | outcome [8] | outcome [9] | outcome [11] | outcome [13] | outcome [14] | outcome [15] | outcome [16]
active: activation [1] 82% | activation [10] 39.5% | activation [12] 22.3%

CN(C)C(CNC(=O)/C=C/c1cccc(Cl)c1)c1ccccc1 (stereo not given)
active: activation [1] 148% | activation [2] 83% | activation [10] 49%
inactive: outcome [3] | outcome [4] | outcome [5] | outcome [6] | outcome [7] | outcome [8] | outcome [9] | outcome [11] | outcome [12] | outcome [13] | outcome [14] | outcome [15] | outcome [16]

Cc1ccc(N2CCN(c3ccc(NCc4nc5ccccc5n4C)cc3)CC2)cc1
active: activation [1] 79%
inactive: outcome [2] | outcome [3] | outcome [4] | outcome [5] | outcome [6] | outcome [7] | outcome [8] | outcome [9] | outcome [10] | outcome [11] | outcome [12] | outcome [13] | outcome [14] | outcome [15] | outcome [16]

Cc1ccc(C2N(c3ccc(Cl)c(Cl)c3)C(=O)C3CCCN32)o1 (stereo not given)
active: activation [1] 53% | potentiation [3] 9% | potentiation [4] 22% | activation [12] 13.8% | potentiation [14] 20%
inactive: outcome [2] | outcome [5] | outcome [6] | outcome [7] | outcome [8] | outcome [9] | outcome [10] | outcome [11] | outcome [13] | outcome [15] | outcome [16]

CCN(CCCNS(=O)(=O)c1cc(-c2cc(C)no2)ccc1C)Cc1ccccc1
inactive: outcome [3] | outcome [4] | outcome [5] | outcome [6] | outcome [7] | outcome [8] | outcome [9] | outcome [11] | outcome [13] | outcome [14] | outcome [15] | outcome [16]
active: activation [1] 171% | activation [2] 96% | activation [10] 40.5% | activation [12] 68.6%

CCn1cc(CN2CCCC(C(=O)Nc3ccc(-c4nc5ccccc5[nH]4)cc3)C2)c(C)n1 (stereo not given)
inactive: outcome [3] | outcome [4] | outcome [5] | outcome [6] | outcome [7] | outcome [8] | outcome [9] | outcome [11] | outcome [13] | outcome [14] | outcome [15] | outcome [16]
active: activation [1] 169% | activation [2] 116% | activation [10] 52% | activation [12] 35.7%
